According to PubChem BioAssay (Tox21):
Inconclusive results are not listed. Activity calls are given as the source filed them. Calls follow the shape of the dose curve; as a rule, active = well fitted curve in the direction sought with a large enough effect in the repeat runs; inconclusive = weak or mixed curves; inactive = no such curve, though single readings can be large; an effect the other way counts as inactive or inconclusive.

Tests used:
[1] = Caspase-3/7 induction in CHO-K1 cells by small molecules, qHTS assay (AID 1346980); also: % is scaled to controls: 0 for no effect and ±100 for the full control effect; nearly all actives have a fitted effect of over 15% in size
How it was run: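 Luminescent Caspase-Glo 3/7 read (30min, room temperature) quantified apoptosis induction. Cells were wild-type CHO-K1, treated with compound for 17hr at 37 C and 5% CO2.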

[2] = Caspase-3/7 induction in HepG2 cells by small molecules, qHTS cell viability counter screen (AID 1346981); also: nearly all actives have a fitted effect of over 30% in size; also: potency is read from the fitted curve at half-maximal effect; as to activity change, negative = cytotoxicity: series mostly up to about 92 µM; % is scaled to controls: 0 for no effect and ±100 for the full control effect
How it was run: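 Viability determined by CellTiter-Fluor fluorescence in HepG2 wells also used for the luminescent Caspase-Glo 3/7 read. Compounds were present for 16 hr at 37 C, 5% CO2 before reagent addition.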

[3] = molecular target: Nuclear receptor subfamily 1 group I member 2 (Homo sapiens) (UniProt O75469); experiment: Human pregnane X receptor (PXR) small molecule agonists, qHTS assay (AID 1346982); also: nearly all actives have a fitted effect of over 35% in size; also: potency is read from the fitted curve at half-maximal effect; as to activation: % is scaled to controls: 0 for no effect and ±100 for the full control effect
Nuclear receptor subfamily 1 group I member 2 (Homo sapiens), sequence (O75469 whole entry, looked up): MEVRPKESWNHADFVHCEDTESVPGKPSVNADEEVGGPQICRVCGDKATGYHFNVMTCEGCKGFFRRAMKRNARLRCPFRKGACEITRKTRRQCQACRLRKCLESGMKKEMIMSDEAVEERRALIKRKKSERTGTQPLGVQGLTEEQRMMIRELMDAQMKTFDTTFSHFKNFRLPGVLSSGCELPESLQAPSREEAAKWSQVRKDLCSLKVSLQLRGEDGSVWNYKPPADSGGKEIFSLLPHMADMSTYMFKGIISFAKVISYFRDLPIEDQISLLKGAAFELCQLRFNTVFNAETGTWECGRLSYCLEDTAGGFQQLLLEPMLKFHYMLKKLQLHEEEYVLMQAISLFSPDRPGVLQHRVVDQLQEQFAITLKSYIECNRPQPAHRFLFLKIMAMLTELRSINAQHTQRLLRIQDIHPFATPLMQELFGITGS
How it was run: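 Compound-induced hPXR transactivation of a CYP3A4 luciferase reporter was scored in HepG2 PXR-Luc cells over 24 hr at 37 C, 5% CO2, by luminescence.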

[4] = molecular target: Cytochrome P450 2C9 (Homo sapiens) (UniProt P11712); experiment: Cytochrome P450 Family 2 Subfamily C Member 9 (CYP2C9) small molecule antagonists: luciferase reporter qHTS assay (AID 1671198); also: nearly all actives have a fitted effect of over 50% in size; also: potency is read from the fitted curve at half-maximal effect; as to activity change, negative = inhibition: series mostly up to about 120 µM; % is scaled to controls: 0 for no effect and ±100 for the full control effect
Cytochrome P450 2C9 (Homo sapiens), sequence (P11712 whole entry, looked up): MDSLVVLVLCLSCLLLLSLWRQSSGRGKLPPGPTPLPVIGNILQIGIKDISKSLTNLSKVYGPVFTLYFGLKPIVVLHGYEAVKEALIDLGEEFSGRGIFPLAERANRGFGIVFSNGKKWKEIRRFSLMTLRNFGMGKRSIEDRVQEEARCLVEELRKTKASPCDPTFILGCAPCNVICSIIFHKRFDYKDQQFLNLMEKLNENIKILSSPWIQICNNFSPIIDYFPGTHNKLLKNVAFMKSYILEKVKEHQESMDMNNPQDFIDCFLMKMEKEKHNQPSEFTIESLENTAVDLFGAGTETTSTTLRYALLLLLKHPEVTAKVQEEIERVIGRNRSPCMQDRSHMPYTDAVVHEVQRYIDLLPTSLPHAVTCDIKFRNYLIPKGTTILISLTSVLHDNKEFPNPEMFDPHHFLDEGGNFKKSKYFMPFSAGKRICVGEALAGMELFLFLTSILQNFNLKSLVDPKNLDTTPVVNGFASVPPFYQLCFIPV
How it was run: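 Enzyme-substrate mix preincubated with compound 10 min at room temperature; reaction started with NADPH regeneration solution, 1 h 37C. Luminescent luciferin product read after 20 min detection reagent.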

[5] = molecular target: Cytochrome P450 1A2 (Homo sapiens) (UniProt P05177); experiment: Cytochrome P450 Family 1 Subfamily A Member 2 (CYP1A2) small molecule antagonists: luciferase reporter qHTS assay (AID 1671199); also: nearly all actives have a fitted effect of over 50% in size; also: potency is read from the fitted curve at half-maximal effect; as to activity change, negative = inhibition: series mostly up to about 120 µM; % is scaled to controls: 0 for no effect and ±100 for the full control effect
Cytochrome P450 1A2 (Homo sapiens), sequence (P05177 whole entry, looked up): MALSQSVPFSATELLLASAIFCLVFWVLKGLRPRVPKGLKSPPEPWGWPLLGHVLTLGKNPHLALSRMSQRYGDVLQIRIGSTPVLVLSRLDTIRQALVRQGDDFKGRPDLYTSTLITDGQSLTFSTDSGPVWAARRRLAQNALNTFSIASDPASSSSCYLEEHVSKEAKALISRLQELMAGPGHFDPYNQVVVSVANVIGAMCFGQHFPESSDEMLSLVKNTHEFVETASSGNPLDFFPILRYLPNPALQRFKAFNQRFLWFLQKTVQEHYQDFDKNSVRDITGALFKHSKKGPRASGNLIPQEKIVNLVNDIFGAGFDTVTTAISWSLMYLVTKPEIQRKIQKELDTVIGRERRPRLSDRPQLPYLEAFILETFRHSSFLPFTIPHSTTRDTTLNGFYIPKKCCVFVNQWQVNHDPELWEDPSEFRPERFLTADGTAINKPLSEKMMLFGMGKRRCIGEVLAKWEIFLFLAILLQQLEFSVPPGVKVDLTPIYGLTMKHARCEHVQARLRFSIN
How it was run: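 Enzymatic CYP1A2 assay, human, luminescent: 10 min compound–enzyme–substrate preincubation, 1 h NADPH-dependent turnover, 20 min detection step, room temperature throughout. Reduced light indicates lower CYP1A2 activity.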

[6] = molecular target: Voltage-gated inwardly rectifying potassium channel KCNH2 (Homo sapiens) (UniProt Q12809); experiment: Human Ether-a-go-go-Related Gene (hERG) channel small molecule antagonists: fluorescence cell-based qHTS assay (AID 1671200); also: nearly all actives have a fitted effect of over 50% in size; also: potency is read from the fitted curve at half-maximal effect
Voltage-gated inwardly rectifying potassium channel KCNH2 (Homo sapiens), sequence (Q12809 whole entry, looked up): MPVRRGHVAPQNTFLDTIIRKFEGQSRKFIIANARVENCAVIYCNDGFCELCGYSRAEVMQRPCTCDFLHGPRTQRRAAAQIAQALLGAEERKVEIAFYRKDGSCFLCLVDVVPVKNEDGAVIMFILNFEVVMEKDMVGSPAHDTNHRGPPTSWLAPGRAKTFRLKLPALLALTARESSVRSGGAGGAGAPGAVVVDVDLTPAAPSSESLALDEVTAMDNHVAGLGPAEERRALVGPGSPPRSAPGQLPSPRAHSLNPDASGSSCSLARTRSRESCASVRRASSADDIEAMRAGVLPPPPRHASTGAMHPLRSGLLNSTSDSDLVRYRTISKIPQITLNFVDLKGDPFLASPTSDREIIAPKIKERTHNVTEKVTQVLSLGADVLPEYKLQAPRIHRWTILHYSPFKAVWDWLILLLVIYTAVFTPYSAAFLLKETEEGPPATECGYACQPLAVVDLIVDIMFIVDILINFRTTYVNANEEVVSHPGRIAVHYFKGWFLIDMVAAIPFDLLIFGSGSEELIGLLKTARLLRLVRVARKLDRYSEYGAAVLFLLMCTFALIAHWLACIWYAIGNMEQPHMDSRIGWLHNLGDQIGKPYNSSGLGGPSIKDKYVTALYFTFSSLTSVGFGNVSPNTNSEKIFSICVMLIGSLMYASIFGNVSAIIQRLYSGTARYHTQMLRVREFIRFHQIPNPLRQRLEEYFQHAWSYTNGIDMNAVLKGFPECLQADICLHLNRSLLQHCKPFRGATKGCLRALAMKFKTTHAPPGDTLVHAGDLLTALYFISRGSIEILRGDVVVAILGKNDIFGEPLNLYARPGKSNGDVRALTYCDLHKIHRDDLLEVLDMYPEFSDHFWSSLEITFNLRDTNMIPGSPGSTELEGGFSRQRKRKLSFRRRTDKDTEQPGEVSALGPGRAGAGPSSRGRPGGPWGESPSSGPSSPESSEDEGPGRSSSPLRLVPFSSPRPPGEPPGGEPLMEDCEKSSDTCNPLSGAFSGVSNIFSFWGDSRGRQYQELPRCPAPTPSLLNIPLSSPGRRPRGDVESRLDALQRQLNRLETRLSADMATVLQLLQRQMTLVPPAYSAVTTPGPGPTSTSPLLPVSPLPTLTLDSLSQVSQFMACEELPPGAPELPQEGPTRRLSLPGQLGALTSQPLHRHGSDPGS
How it was run: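 Read-out: thallium influx as a surrogate for potassium, tracked as fluorescence (480 nm ex/540 nm em) every second for 2 min after Stimulus Buffer addition in dye-loaded hERG-U2OS cells.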

[7] = molecular target: Cytochrome P450 3A4 (Homo sapiens) (UniProt P08684); experiment: Cytochrome P450 Family 3 Subfamily A Member 4 (CYP3A4) small molecule antagonists: luciferase reporter qHTS assay (AID 1671201); also: nearly all actives have a fitted effect of over 50% in size; also: potency is read from the fitted curve at half-maximal effect
Cytochrome P450 3A4 (Homo sapiens), sequence (P08684 whole entry, looked up): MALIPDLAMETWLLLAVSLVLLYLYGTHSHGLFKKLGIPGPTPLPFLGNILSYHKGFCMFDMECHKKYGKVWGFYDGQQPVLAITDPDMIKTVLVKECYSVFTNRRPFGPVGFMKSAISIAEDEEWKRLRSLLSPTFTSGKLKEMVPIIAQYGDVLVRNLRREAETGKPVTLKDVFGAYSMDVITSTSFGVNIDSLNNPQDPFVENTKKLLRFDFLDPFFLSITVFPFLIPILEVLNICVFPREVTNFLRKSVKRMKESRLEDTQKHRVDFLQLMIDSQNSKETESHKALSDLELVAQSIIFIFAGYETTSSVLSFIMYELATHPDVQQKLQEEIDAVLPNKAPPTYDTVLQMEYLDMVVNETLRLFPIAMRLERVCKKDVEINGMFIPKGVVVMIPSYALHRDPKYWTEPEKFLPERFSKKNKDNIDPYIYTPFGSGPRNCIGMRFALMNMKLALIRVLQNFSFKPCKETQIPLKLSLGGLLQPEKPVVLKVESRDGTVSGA
How it was run: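 Luminescent readout (RLU) proportional to CYP3A4 activity, from luciferin generated off a proluciferin substrate. Enzyme–substrate mix plus compound 10 min at room temp, NADPH regeneration 1 h, detection reagent 20 min.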

[8] = molecular target: Cytochrome P450 2C19 (Homo sapiens) (UniProt P33261); experiment: Cytochrome P450 Family 2 Subfamily C Member 19 (CYP2C19) small molecule antagonists: luciferase reporter qHTS assay (AID 1671197); also: potency is read from the fitted curve at half-maximal effect; nearly all actives have a fitted effect of over 65% in size
Cytochrome P450 2C19 (Homo sapiens), sequence (P33261 whole entry, looked up): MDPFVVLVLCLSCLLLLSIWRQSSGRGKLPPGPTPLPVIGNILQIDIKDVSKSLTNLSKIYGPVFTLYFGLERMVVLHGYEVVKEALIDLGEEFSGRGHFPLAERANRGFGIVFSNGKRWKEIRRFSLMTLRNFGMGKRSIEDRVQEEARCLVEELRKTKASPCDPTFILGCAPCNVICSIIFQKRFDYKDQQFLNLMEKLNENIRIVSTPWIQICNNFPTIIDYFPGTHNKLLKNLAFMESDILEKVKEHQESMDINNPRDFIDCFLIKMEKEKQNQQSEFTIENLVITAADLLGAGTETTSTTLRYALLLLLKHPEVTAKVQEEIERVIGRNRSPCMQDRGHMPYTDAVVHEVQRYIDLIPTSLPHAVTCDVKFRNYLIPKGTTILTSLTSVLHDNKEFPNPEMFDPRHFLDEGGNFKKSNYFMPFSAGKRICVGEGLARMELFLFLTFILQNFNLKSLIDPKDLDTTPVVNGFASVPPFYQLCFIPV
How it was run: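 Relative luminescence units recorded 20 min after the detection reagent stopped a 1 h, 37C CYP2C19 reaction on proluciferin substrate, which was started by NADPH regeneration following 10 min room-temperature compound preincubation; ketoconazole positive control.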

[9] = molecular target: Cytochrome P450 2D6 (Homo sapiens) (UniProt P10635); experiment: Cytochrome P450 Family 2 Subfamily D Member 6 (CYP2D6) small molecule antagonists: luciferase reporter qHTS assay (AID 1671196); also: nearly all actives have a fitted effect of over 50% in size; also: potency is read from the fitted curve at half-maximal effect
Cytochrome P450 2D6 (Homo sapiens), sequence (P10635 whole entry, looked up): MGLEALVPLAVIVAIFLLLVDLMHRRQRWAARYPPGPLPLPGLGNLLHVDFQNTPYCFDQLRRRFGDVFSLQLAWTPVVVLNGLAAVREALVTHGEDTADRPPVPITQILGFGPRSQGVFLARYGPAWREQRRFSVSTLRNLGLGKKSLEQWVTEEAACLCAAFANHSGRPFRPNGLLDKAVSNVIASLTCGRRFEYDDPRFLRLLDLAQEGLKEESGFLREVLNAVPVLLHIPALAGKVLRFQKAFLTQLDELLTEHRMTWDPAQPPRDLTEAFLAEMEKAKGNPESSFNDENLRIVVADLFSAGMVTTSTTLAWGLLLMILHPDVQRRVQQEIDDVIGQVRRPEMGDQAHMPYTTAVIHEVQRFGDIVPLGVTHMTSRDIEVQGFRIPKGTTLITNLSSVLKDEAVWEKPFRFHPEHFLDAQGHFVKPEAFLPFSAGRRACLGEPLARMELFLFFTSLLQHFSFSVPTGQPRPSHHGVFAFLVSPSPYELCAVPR
How it was run: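 Each well received CYP2D6 with its proluciferin substrate and chemical, sat 10 min, then got NADPH regeneration solution for 1 h at room temperature. Luminescence in RLU served as the activity measure.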

C=CC(C)(C)O
inactive: Potency [1] | Potency [2] | Potency [3] | Potency [4] | Potency [5] | Potency [6] | Potency [7]

CC(O)(c1ccc(Cl)cc1)c1ccc(Cl)cc1
inactive: Potency [1] | Potency [2] | Potency [7]
active: Potency [3] 27.3 µM | Potency [8] 0.113 µM | Potency [4] 7.96 µM | Potency [5] 31.7 µM | Potency [6] 49 µM

COc1ccc(OC)c(N=Nc2c(O)ccc3ccccc23)c1
inactive: Potency [1] | Potency [6]
active: Potency [2] 27.3 µM | Potency [3] 9.69 µM | Potency [4] 6.33 µM | Potency [5] 0.894 µM | Potency [7] 2.83 µM

C=CC(=O)OCCOC1C2CCC1C1CC=CC12 (stereo not given)
inactive: caspase-3/7 activation [1] 0.29% [at 19 µM] | activity change, negative = cytotoxicity [2] 6.81% [at 19 µM] | activation [3] 5.97% [at 19 µM] | activity change, negative = inhibition [4] -18.2% [at 23.6 µM] | activity change, negative = inhibition [5] -16.8% [at 23.6 µM] | activity change, negative = inhibition [6] 2.03% [at 15.8 µM] | activity change, negative = inhibition [7] -3.35% [at 23.6 µM]
active: Potency [8] 19 µM

CCn1c2ccccc2c2ccccc21
inactive: Potency [1] | Potency [2] | Potency [3] | Potency [6] | Potency [7]
active: Potency [8] 22.4 µM | Potency [5] 3.99 µM

O=C1OC(O)C(C(Cl)Cl)=C1Cl (stereo not given)
active: Potency [2] 50 µM | Potency [3] 22.4 µM
inactive: Potency [1] | Potency [4] | Potency [5] | Potency [6] | Potency [7]

NC(=O)c1ccccc1Cl
inactive: Potency [1] | Potency [2] | Potency [3] | Potency [9] | Potency [4] | Potency [5] | Potency [6] | Potency [7]

CCc1c(C)cc(N)c(CC)c1N
inactive: Potency [1] | Potency [2] | Potency [6]
active: Potency [3] 24.3 µM | Potency [9] 4.48 µM | Potency [4] 28.3 µM | Potency [5] 20 µM | Potency [7] 15.9 µM
